# Measured values taken from PubChem BioAssay AID488969 (Vanderbilt High Throughput Screening Facility, 2010).
# Whole data set: some 110,000 compounds, median “z-score” near -0.1, cut for the highest 2% near 2. The sample holds the highest values, similar compounds and a random draw of the others, so the mix is not that of the screen. The source made the active and inactive calls.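 The calls were made as follows: active = z-score in the third read window above 3 or below -3; inactive = the rest.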
# Biological target: Metabotropic glutamate receptor 8 (Rattus norvegicus) (UniProt P70579)
# Test: mGluR8 Gi/Go-coupled signaling modulation – cell-based, rat, thallium flux, HTS, primary screen (AID 488969)
# Details: HEK293 rat mGluR8, GIRK (G protein-gated inwardly rectifying potassium channel) thallium flux, FluoZin2; at 10 µM; stronger effect = higher value; submaximal glutamate (EC20) added with thallium
# Sequence of Metabotropic glutamate receptor 8 (Rattus norvegicus) (P70579 whole entry, looked up): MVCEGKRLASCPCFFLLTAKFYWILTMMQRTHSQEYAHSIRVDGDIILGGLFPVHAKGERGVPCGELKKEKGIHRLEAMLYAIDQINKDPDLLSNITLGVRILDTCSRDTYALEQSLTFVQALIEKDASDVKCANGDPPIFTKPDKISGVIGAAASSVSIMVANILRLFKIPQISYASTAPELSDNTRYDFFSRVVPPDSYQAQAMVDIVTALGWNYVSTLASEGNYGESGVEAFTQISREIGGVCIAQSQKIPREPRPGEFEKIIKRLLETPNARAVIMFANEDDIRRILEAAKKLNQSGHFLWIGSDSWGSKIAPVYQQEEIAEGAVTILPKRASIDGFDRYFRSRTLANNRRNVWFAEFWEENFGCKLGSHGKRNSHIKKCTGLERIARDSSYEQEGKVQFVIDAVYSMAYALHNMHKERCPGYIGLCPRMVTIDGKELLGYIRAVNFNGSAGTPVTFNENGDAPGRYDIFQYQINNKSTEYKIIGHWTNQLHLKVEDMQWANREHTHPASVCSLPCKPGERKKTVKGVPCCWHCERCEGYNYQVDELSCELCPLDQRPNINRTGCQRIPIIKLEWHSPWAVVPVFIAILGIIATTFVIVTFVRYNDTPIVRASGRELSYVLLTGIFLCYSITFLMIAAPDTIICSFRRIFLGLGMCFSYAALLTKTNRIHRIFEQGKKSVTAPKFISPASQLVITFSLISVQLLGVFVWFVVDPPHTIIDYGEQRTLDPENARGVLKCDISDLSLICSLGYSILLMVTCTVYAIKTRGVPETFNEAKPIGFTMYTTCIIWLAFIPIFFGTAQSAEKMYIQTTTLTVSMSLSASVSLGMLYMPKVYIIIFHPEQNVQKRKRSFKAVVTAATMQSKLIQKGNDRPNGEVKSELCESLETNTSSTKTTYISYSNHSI
row,Compound,z-score
1,CC(=O)Nc1cccc2c1C(=O)N(c1cccc(C)c1)C2=O,3.13 (active)
2,CCN(CC)S(=O)(=O)c1ccc(C(=O)OCCNC(=O)c2cccnc2)cc1,-0.485
3,S=c1[nH]cnc2scc(-c3ccccc3)c12,13.1 (active)
4,Cc1cccc(NC(=O)COc2ccc(Br)cc2)n1,-0.0989
5,Cc1ccc(OCCN2CCN(CC(O)Cn3c4ccccc4c4ccccc43)CC2)cc1 (stereo not drawn),0.113
6,CCCCn1c(-c2csc(C(C)C)c2)n[nH]c1=S,6.36 (active)
7,COc1cc(-c2nnc(-c3cc(OC)c(OC)c(OC)c3)o2)cc(OC)c1OC,-1.02
8,C/C=C/C=N/Nc1nc(-c2ccc([N+](=O)[O-])cc2)cs1,-0.273
9,CCCN(CC1CC1)C(=S)Nc1ccc(Oc2ccccc2)cc1,3.7 (active)
10,Fc1ccc(/C=N/NC(=S)Nc2ccc(Cl)cc2)cc1F,6.19 (active)
11,CCOC(=O)c1c(NC(=S)NCCc2ccccc2)sc2c1CC(C(C)C)OC2 (stereo not drawn),3.42 (active)
12,O=C(NNC(=O)C1CCCO1)c1ccc(F)cc1 (stereo not drawn),-0.154
13,OC(COCc1ccc2c(c1)OCO2)CN1CCN(Cc2ccccc2)CC1 (stereo not drawn),-0.00855
14,COc1ccc(OC)c(N(CC(=O)Nc2ccc3c(c2)OCO3)S(=O)(=O)c2ccccc2)c1,-0.348
15,CCCn1c(SC(C(=O)Nc2cc(C)ccc2OC)c2ccccc2)nc2ccccc2c1=O (stereo not drawn),3.61 (active)
16,Cc1cc([N+](=O)[O-])ccc1NC(=O)Cc1ccc(F)cc1,-0.108
17,O=C1c2oc3ccc(Cl)cc3c(=O)c2C(c2ccco2)N1CCN1CCOCC1 (stereo not drawn),0.841
18,c1ccc(N2CCN(c3c4c(nc5ncnn35)CCC4)CC2)cc1,-0.139
19,N=C1CCCN1CC(=O)c1ccc(Cl)cc1,0.073
20,CC(C)Oc1cc(NC(=O)CSCC(=O)Nc2cccc(C(F)(F)F)c2)c(Cl)cc1Cl,-0.183
21,Cc1cccc(N2C(=S)N=C(Nc3c(C)cccc3C)C23CCOC(C)(C)C3)c1 (stereo not drawn),-0.179
22,CC1CCN(c2ccc(C(=O)Nc3ccc4c(c3)OCO4)cc2[N+](=O)[O-])CC1,-0.237
23,Cc1cccc(NC(=O)C2Cc3ccccc3CN2C(=O)OCc2ccccc2)c1C (stereo not drawn),-0.188
24,CCCCC(=O)Nc1ccc(C(=O)Nc2nnc(COC)s2)cc1,-0.311
25,CCCCCOc1ccc(C(=O)C(c2ccccc2)N2CCOCC2)cc1 (stereo not drawn),0.204

row,Compound,z-score
1,CCCN1CCN(CCCNC(=O)c2cc3c(=O)n(C)c4ccccc4c3n2C)CC1,1.48
2,CCc1cccc(CC)c1NC(=O)CSc1nnc(C(C)C)n1CC,0.342
3,CNC(=O)CN1C(=O)c2cccc3cccc1c23,0.394
4,CCOc1ccc(NC(=O)C23CC4CC(C2)CC(c2ccccc2)(C4)C3)cc1,-0.381
5,C=CCn1c(SCC(=O)NCCc2ccccc2)nnc1C(C)NC(=O)c1cccs1 (stereo not drawn),0.0814
6,Cn1c(=O)c2c(nc3sccn32)n(C)c1=O,3.7 (active)
7,Cc1c(NC(=O)CC(=O)Nc2c(C)n(C)n(-c3ccccc3)c2=O)c(=O)n(-c2ccccc2)n1C,-0.0936
8,C=CCSC1=N/C(=C\c2ccsc2)C(=O)S1,-0.538
9,N#CCCN(C(=O)CSc1nc(-c2ccccc2)cn1N)c1ccc(F)cc1,-0.2
10,CCn1c(-c2nn(C)c(C)c2Cl)n[nH]c1=S,-0.461
11,O=C(Cc1ccccc1F)Nc1ccc(Cl)nc1,0.217
12,CN1CCC(OC(=O)COc2ccc(C(C)(C)C)cc2)CC1,0.712
13,Cc1cc(C(=O)N2CCN(C(c3ccccc3)c3ccccc3)CC2)no1,-0.079
14,CC1CCc2c(sc(NC(=O)COC(=O)c3ccccc3NCc3ccco3)c2C#N)C1 (stereo not drawn),-0.152
15,COc1ccc(CC(=O)NNC(=S)Nc2ccccc2)cc1Br,0.376
16,COC(=O)Cc1nnc(NC(=O)C(C)C)s1,0.0291
17,COCCN=c1scc(-c2ccccc2)n1/N=C/c1c[nH]c2ccccc12,2.05
18,CCOC(=O)c1c(N)nn(C(=O)CC)c1-c1ccccc1,-0.667
19,CCN(CC)c1ccc(NC(=O)c2cccnc2)cc1,-0.663
20,CC1(C)Cc2c(ccc3ccccc23)-c2nnc(-c3cccnc3)n21,3.16 (active)
21,COc1cc(CNc2ccc(N3CCCC3)cc2)ccc1OCc1ccccc1F,-0.289
22,Cc1noc(C)c1CSCC(=O)NC1=NCCS1,-0.333
23,CCCCNC(=S)NCCN1CCCCC1,0.407
24,COc1ccc(OCCCN2CCCCCC2)cc1,8.02 (active)
25,CC(C)OC(=O)CSc1nc2ncccc2[nH]1,-0.0946

row,Compound,z-score
1,CCCCC(c1nnnn1C1CCCC1)N1CCN(C2CCCCC2)CC1 (stereo not drawn),-0.391
2,Cc1ccc(Cn2c(SCC(=O)NCC3CCCO3)nc3c(sc4ccccc43)c2=O)cc1 (stereo not drawn),2.06
3,Cc1ccc(-c2n[nH]c(=S)n2/N=C/c2cccn2C)cc1,1.02
4,CSc1cccc(NC(=O)CN(c2ccccc2)S(=O)(=O)N(C)C)c1,3.6 (active)
5,O=C(COc1ccc(Cl)cc1Cl)Nc1ccccn1,1.52
6,CCn1nc(NC(=O)c2ccccn2)c2cc3cc(C)ccc3nc21,-0.417
7,CCn1cc(C(=O)Nc2nnc(C)s2)c(=O)c2cc(F)c(N3CCN(C(=O)c4ccco4)CC3)cc21,-0.178
8,COc1ccc(-c2cn3c(C)c(C(=O)N4CCN(c5ccc(F)cc5)CC4)sc3n2)cc1,0.116
9,CCOC(=O)Cc1csc(NC(=S)NC(=O)c2ccccc2C)n1,9.08 (active)
10,CCc1ccccc1NC(=O)CSc1nc2c(c(-c3ccco3)c1C#N)CCCC2,0.16
11,O=C(NC(=S)Nc1ccccc1)c1cc(-c2ccccc2)nc2ccccc12,9.35 (active)
12,CC(=O)c1c(C)[nH]c(C(=O)CSc2nnc(-c3ccccc3)o2)c1C,-0.229
13,COc1ccc(C(=O)N/N=C/c2cccc3cccnc23)cc1,-0.417
14,O=C(COC(=O)CCc1nc2ccccc2s1)Nc1ncc(Cl)cc1Cl,-0.33
15,CCOc1cccc(-c2cc(-c3n[nH]c(=S)n3CC)c3ccccc3n2)c1,2.09
16,O=C(NCC(=O)N(Cc1cccs1)C(C(=O)NC1CCCCC1)c1ccco1)c1cccs1 (stereo not drawn),-0.518
17,CCCCNC(=O)c1ccccc1NC(=O)CN(c1ccccc1)S(=O)(=O)N(C)C,2.11
18,Cc1ccc(-c2cc(C(=O)Nc3cc(C)on3)c3ccccc3n2)cc1,-0.321
19,Cc1ccc(NC(=O)CSc2nnc(CCNC(=O)OC(C)(C)C)o2)c(C)c1,2.11
20,CC(C)CNC(=S)N1CCN(C(c2ccccc2)c2ccccc2)CC1,-0.358
21,Cc1ccc(NC(=O)Cn2cccc2)cc1Cl,2.51
22,O=C(Nc1ccc(Cl)cc1)Nc1ccccc1C(=O)NCc1ccco1,-0.534
23,Cc1ccc(S(=O)(=O)Cc2nc3ccccc3c(=O)[nH]2)cc1,-0.19
